From PubChem BioAssay (Tox21) come the findings set out here.

A short description of experiment [1]: qHTS assay to identify small molecule agonists of H2AX (AID 1224845; active = well fitted activation curve with a large enough effect in the signal ratio in the repeat runs, not every such curve was filed as active; the % refers to the signal ratio; note: potency is the fitted concentration of half-maximal effect). The method in brief:
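Wild-type CHO-K1 cells, plated overnight, exposed 3hr at 37C to 15 concentrations (0.76% DMSO final). Lysed, then HTRF anti-pH2AX (S139) cryptate and anti-H2AX-d2 antibodies, 24 hr room temperature; 665/620 nm emission read.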
For orientation: Quantitative high-throughput screening tests each substance at several concentrations.

Experiment [2] is described as follows: qHTS assay to identify small molecule agonists of the hypoxia (HIF-1) signaling pathway (AID 1224846; active = well fitted activation curve with a large enough effect in the signal ratio in the repeat runs, not every such curve was filed as active; the % refers to the signal ratio). The essentials:
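Measured by blue/green FRET after loading CCF4-AM: beta-lactamase expressed from a hypoxia response element in ME-180 cells. Test agents were delivered in DMSO and left 17 hrs; cells had been plated 5 hrs earlier in low-serum (0.5% dialyzed FBS) medium.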

A short description of experiment [3]: qHTS assay to identify small molecule agonists of H2AX - cell viability counter screen (AID 1224847; calls by dose curve; note: top concentration of the series differs between compounds; nearly all actives have a fitted effect of over 30% in size). The method in brief: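 We seed wild-type CHO-K1 cells overnight, treat them for 3 hr at 37C with compounds in 15-concentration series, and quantify remaining viability by CellTiter-Glo luminescence.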
Experiment [4] is described as follows: qHTS RealTime-Glo MT Cell Viability Assay in HepG2 cells - 24 hour (AID 1224867). Note: nearly all actives have a fitted effect of over 50% in size. The essentials:
(§1)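 HepG2 suspension premixed with RealTime-Glo reagents is plated at 600 cells per well and left 5 h at 37 C/5% CO2. Compounds in DMSO then go in, and bioluminescence reflecting viable cell number is recorded over 40 h.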

A short description of experiment [5]: qHTS RealTime-Glo MT Cell Viability Assay in HEK293 cells - 32 hour (AID 1224868). Note: nearly all actives have a fitted effect of over 50% in size. Note: potency is the fitted concentration of half-maximal effect. The essentials:
(§2)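 Reads taken at 0, 8, 16, 24, 32 and 40 h from the same wells. HEK293 cells (600/well) carried RealTime-Glo reagents from seeding, with compound added after a 5 h settle at 37 C.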

Experiment [6] can be described thus: A CellTox Green Cytotoxicity Assay to monitor cytotoxicity in HEK293 cells - 0 hour (AID 1224869). Note: nearly all actives have a fitted effect of over 50% in size. The method in brief:
(§3)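 Each value comes from one timepoint of a single continuous run in which HEK293 cells with CellTox Green were exposed to compound for up to 40 h at 37 C, dye fluorescence rising with cell death.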

Experiment [7] is described as follows: A CellTox Green Cytotoxicity Assay to monitor cytotoxicity in HEK293 cells - 40 hour (AID 1224871). Note: nearly all actives have a fitted effect of over 45% in size. The essentials: as §3
A short description of experiment [8]: qHTS RealTime-Glo MT Cell Viability Assay in HEK293 cells - 16 hour (AID 1224872). Note: top concentration of the series differs between compounds; nearly all actives have a fitted effect of over 50% in size. The essentials:
as §2

Experiment [9] is described as follows: qHTS RealTime-Glo MT Cell Viability Assay in HepG2 cells - 8 hour (AID 1224873). Note: nearly all actives have a fitted effect of over 55% in size. The method in brief:
(§4)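 HepG2 cells (600/well) mixed with RealTime-Glo MT reagent, settled 5 h at 37 C/5% CO2 before compound addition. Nonlytic NanoLuc luminescence from viable-cell prosubstrate reduction read repeatedly during 40 h treatment at 37 C.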

Experiment [10] can be described thus: qHTS RealTime-Glo MT Cell Viability Assay in HEK293 cells - 40 hour (AID 1224874). Note: nearly all actives have a fitted effect of over 50% in size. Note: potency is the fitted concentration of half-maximal effect. Particulars: RealTime-Glo luminescence; max response: hits give low values. The method in brief:
(§5)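 qHTS format; HEK293 cells with NanoLuc/prosubstrate reagent, 37 C/5% CO2 for 5 h pre-dosing; compounds 23 nL in DMSO; luminescence at each time point reflects viable cells.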

Experiment [11] in a line: A CellTox Green Cytotoxicity Assay to monitor cytotoxicity in HEK293 cells - 24 hour (AID 1224875). Note: nearly all actives have a fitted effect of over 45% in size. The essentials: as §3
A short description of experiment [12]: A CellTox Green Cytotoxicity Assay to monitor cytotoxicity in HepG2 cells - 16 hour (AID 1224876). Note: nearly all actives have a fitted effect of over 45% in size. The method in brief:
(§6)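 Continuous culture of HepG2 cells with a membrane-impermeant DNA dye; rising fluorescence marks dead cells. Compound exposure lasted up to 40 h at 37 C, with reads every 8 h from 0 h.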

The nature of experiment [13]: qHTS RealTime-Glo MT Cell Viability Assay in HepG2 cells - 32 hour (AID 1224877). Note: nearly all actives have a fitted effect of over 55% in size. The essentials:
as §1

A short description of experiment [14]: A CellTox Green Cytotoxicity Assay to monitor cytotoxicity in HepG2 cells - 24 hour (AID 1224878). Note: nearly all actives have a fitted effect of over 45% in size. The essentials:
as §6

A short description of experiment [15]: A CellTox Green Cytotoxicity Assay to monitor cytotoxicity in HepG2 cells - 40 hour (AID 1224879). Note: nearly all actives have a fitted effect of over 40% in size. The method in brief:
as §6

A short description of experiment [16]: qHTS RealTime-Glo MT Cell Viability Assay in HEK293 cells - 0 hour (AID 1224880). The essentials:
as §5

Experiment [17] can be described thus: A CellTox Green Cytotoxicity Assay to monitor cytotoxicity in HEK293 cells - 32 hour (AID 1224881). Note: nearly all actives have a fitted effect of over 40% in size. The essentials: as §3
A short description of experiment [18]: qHTS RealTime-Glo MT Cell Viability Assay in HepG2 cells - 40 hour (AID 1224870). Note: nearly all actives have a fitted effect of over 50% in size. The essentials:
as §4

The nature of experiment [19]: qHTS assay to identify small molecule antagonists of the estrogen related receptor (ERR) signaling pathway from Tox21 library (AID 1224848). Note: nearly all actives have a fitted effect of over 50% in size. Note: potency is the fitted concentration of half-maximal effect. The method in brief: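 Luminescent reporter read-out (ONE-Glo) from NTP's ERR cell line after 18 h treatment at 37 C with DMSO-dissolved Tox21 compounds; cells pre-plated 6 h beforehand at 2,000 per well.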
Experiment [20] in a line: qHTS assay to identify small molecule agonists of the estrogen related receptor (ERR) signaling pathway from Tox21 library (AID 1224849; calls by dose curve; note: nearly all actives have a fitted effect of over 15% in size). As to conditions: ERR reporter cell line, ONE-Glo luciferase, 18 h; at 92.4 µM (top of the series) unless noted. The method in brief:
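We plated ERR reporter cells, waited 6 h, added compounds in DMSO by pin tool and incubated them 18 h at 37 C. ONE-Glo was then added and luminescence read after 30 min.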

Each structure is given as a SMILES string. Values without a mark were called inactive. Inconclusive results are not listed. The source made the active and inactive calls. Unless noted, calls come from the whole dose curve; as a rule, active = well fitted curve in the direction sought with a large enough effect in the repeat runs; inconclusive = weak or mixed curves; inactive = no such curve, though single readings can be large; an effect the other way counts as inactive or inconclusive.
% is set by controls: 0 for no effect and ±100 for the full control effect.

`COc1c(C(C)(C)C)cc([N+](=O)[O-])c(C)c1[N+](=O)[O-]`: the Potency entry in experiment [1], in experiment [3], in experiment [4], in experiment [5], in experiment [6] and in [7] was “inactive” in each case. For the same molecule, the Potency result in experiment [8], in experiment [9], in experiment [11], in experiment [12], in experiment [13] and in experiment [14] was “inactive” throughout. Further, the Potency result in experiment [15], in experiment [16] and in [17] was “inactive” in each case. Also, in experiment [2], the outcome was inactive. The max response in experiment [10] was 1.56%.
Consider `C=CCC1([C@H](C)CCC)C(=O)NC(=O)NC1=O`, for which the Potency result in experiment [1], in experiment [3], in experiment [4], in experiment [5], in experiment [6] and in experiment [18] was “inactive” in each case. The Potency result in experiment [8], in experiment [9], in experiment [11], in [12], in experiment [13] and in [14] was “inactive” in each case. The Potency result in experiment [15] and in experiment [17] was “inactive” in each case. For the same molecule, in experiment [2], the result was inactive.
Turning to `CCCC(Cn1cncn1)c1ccc(Cl)cc1Cl` (stereo unspecified), the Potency result in [1], in [4], in [6], in [13] and in experiment [16] was “inactive” throughout. Besides, the outcome in experiment [2] was inactive. Also, the values for the Potency in [19], in experiment [5] and in experiment [10] were 30.6 µM (active), 21.9 µM (active) and 21.9 µM (active), respectively. The activity change, positive = activation in experiment [20] was -61.7%.
For the molecule `CC(C)(CCl)C(=O)Cl`, the Potency entry in [1], in [3], in [4], in experiment [5], in [6] and in experiment [8] was “inactive” in each case. Moreover, the Potency result in [9], in experiment [11], in experiment [12], in experiment [13], in experiment [14] and in [15] was “inactive” in each case. In addition, the Potency entry in experiment [16] and in experiment [17] was “inactive” each time. For the same molecule, the molecule was called inactive in experiment [2].
For `CCCCN(N=O)C(=N)N[N+](=O)[O-]`, in experiment [1], the Potency is 103 µM (active). In addition, the result in experiment [2] was inactive. The Potency result in experiment [3], in experiment [4], in [6], in experiment [7], in experiment [8] and in [9] was “inactive” each time. The Potency result in experiment [11], in experiment [12], in experiment [13], in [14], in experiment [15] and in experiment [16] was “inactive” each time. In addition, the Potency result in experiment [17] is “inactive”.
In the case of `CCCN(CCCl)c1c([N+](=O)[O-])cc(C(F)(F)F)cc1[N+](=O)[O-]`, the Potency result in experiment [1], in [19], in experiment [4], in experiment [5], in [6] and in [18] was “inactive” each time. Further, the Potency entry in experiment [7], in experiment [9], in experiment [11], in experiment [12], in [13] and in experiment [14] was “inactive” each time. The Potency result in [15] and in [17] was “inactive” throughout. Besides, the outcome in [2] was inactive. In addition, the activity change, positive = activation in [20] is -4.52%. For the same molecule, the max response in experiment [10] was 1.89%.
For `CCOP(=O)(OCC)O/C(=C/Cl)c1ccc(Cl)cc1Cl`, the Potency result in experiment [1], in experiment [4], in experiment [6], in experiment [18], in experiment [7] and in experiment [9] was “inactive” in each case. Moreover, the Potency result in [11], in [12], in experiment [13], in [14], in experiment [15] and in experiment [16] was “inactive” each time. Further, the Potency entry in experiment [17] was “inactive”. In addition, the molecule was called inactive in [2]. For the same molecule, the Potency in experiment [19] was 6.86 µM (active); in experiment [5], 21.9 µM (active). In experiment [20], the activity change, positive = activation is -61.6%.
